KCNQ2 inh: inhibitors of rat KCNQ2 potassium channel | AID 2156 | O88943 | 310,000 tested, 1.1% active | B-score at 10 µM | CHO-K1 KCNQ2, FluxOR thallium flux, 20 min; active compounds read low;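 active means fluorescence ratio B-score at most minus 3 library SDs, with starting brightness B-score within 2 library SDs, cut at about -5.5 in these data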
Target sequence (O88943 whole entry, looked up): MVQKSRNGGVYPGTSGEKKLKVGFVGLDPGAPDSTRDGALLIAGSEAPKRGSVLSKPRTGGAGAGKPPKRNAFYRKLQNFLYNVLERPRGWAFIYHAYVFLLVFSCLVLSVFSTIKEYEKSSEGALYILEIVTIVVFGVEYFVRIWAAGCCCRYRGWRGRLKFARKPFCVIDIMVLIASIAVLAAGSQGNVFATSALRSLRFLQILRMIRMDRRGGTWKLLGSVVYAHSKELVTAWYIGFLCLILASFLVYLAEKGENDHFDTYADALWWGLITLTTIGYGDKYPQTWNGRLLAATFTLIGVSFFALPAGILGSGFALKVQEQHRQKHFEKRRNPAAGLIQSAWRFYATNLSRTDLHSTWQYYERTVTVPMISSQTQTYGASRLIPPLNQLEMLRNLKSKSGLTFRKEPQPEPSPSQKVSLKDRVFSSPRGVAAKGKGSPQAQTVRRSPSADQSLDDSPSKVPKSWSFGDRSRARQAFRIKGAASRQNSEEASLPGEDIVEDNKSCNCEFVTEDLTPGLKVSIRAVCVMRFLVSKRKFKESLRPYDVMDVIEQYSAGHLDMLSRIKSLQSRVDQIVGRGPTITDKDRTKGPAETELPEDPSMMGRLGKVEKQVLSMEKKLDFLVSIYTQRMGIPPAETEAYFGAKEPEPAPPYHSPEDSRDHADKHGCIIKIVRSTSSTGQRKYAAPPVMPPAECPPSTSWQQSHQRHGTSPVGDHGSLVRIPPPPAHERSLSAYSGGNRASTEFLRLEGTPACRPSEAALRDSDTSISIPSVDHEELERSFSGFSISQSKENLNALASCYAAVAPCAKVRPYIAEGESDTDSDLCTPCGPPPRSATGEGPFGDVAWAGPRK
KCNQ2 enhance: KCNQ2 (rat) channel potentiation; AID 2239; B-score at 10 µM; CHO-K1 KCNQ2, FluxOR thallium flux fluorescence; active compounds read high; 310,000 tested, 0.54% active; O88943;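 active means fluorescence ratio B-score at least 3 SD of library B-scores, with initial fluorescence B-score within 3 of them, cut at about 5.3 in these data; same plate scores as AID 2156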;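 further: B-score of peak minus minimum over baseline fluorescence ratio after K+ and Tl+ stimulus; positive B-score means potentiation of KCNQ2 with more thallium influx and brighter signal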
The depositor's hits bear a star; i = inactive; / = not tested or not shown. Most compounds without a hit are left out; they make up all but 1.6% or so of the library.

SMILES	KCNQ2 inh	KCNQ2 enhance
N#Cc1c(-c2ccccc2)nc(SCC(=O)N2c3ccccc3Sc3ccccc32)[nH]c1=O	i	1.2
O=C(c1cccs1)c1no[n+]([O-])c1C(=O)c1cccs1	-14*	-14
CC1(C)CC(=O)C(C(C#Cc2ccccc2)C2=C(O)CC(C)(C)CC2=O)=C(O)C1	-5.7*	-5.7
CC(Cc1n[nH]c(=S)n1N)c1ccccc1 (stereo not given)	i	0.24
Cc1nc(N2CCN(c3ccccc3)CC2)nc2c1C(=O)CC(C)C2 (stereo not given)	i	/
CCOC(=O)c1c(-c2ccccc2)oc2ccc(OCC(O)CNCCN(C)C)cc12 (stereo not given)	-6.7*	-6.7
COc1ccc(C=O)cc1COc1ccc([N+](=O)[O-])c(C)c1	-6.8*	-6.8
CC(NC(=O)CN1c2cccc3cccc(c23)S1(=O)=O)c1ccc(S(N)(=O)=O)cc1 (stereo not given)	i	/
CCC(=O)Nc1cc(-c2nn(C)c(=O)c3ccccc23)ccc1N1CCOCC1	i	/
COc1cccc(-n2c(CN3CCN(c4cccc(C)c4)C(C)C3)nc3ccc([N+](=O)[O-])cc3c2=O)c1 (stereo not given)	-5.8*	-5.8
CCCOc1ccc(CSC(=N)N)cc1C(=O)OC	i	2.1
CCOC(=O)C1(CCOc2ccccc2)CCN(Cc2cccc(OC)c2O)CC1	i	/
CC(=O)NNc1nc(-c2ccccc2)c2cc(Br)ccc2n1	i	/
NC(=O)C(c1ccc(Cl)cc1)c1ncc(C(F)(F)F)cc1Cl (stereo not given)	i	3.4
Cc1ccc(S(=O)(=O)N2CCCC2C(=O)NCc2ccncc2)cc1 (stereo not given)	i	1
Cc1ccccc1CC(=O)NC1CCCc2ccccc21 (stereo not given)	i	/
Cc1cc(C(F)(F)F)nc(SCC(=O)Nc2ccccc2)n1	i	0.13
Cc1ccc(C(=O)N/C(=C\c2cn(C)c3ccccc23)C(=O)N2CCOCC2)cc1	-6.3*	-6.3
Cc1ccc(N(C(=O)NC2CCCCC2)C2=NCCCCC2)cc1	-5.8*	-5.8
CCOC(=O)c1cccc(OCC(O)CNCCOc2ccccc2F)c1 (stereo not given)	i	0.64
CCc1cccc(C)c1NC(=O)CSc1nc2ccncc2[nH]1	i	/
COc1ccc2[nH]c3c(c2c1)CCN1C(=O)N([C@@H](C)C(=O)NCCc2ccc(F)cc2)C(=O)[C@]31C	-7*	-7
CCC(C)c1c(O)nc(SCC(=O)N2CCCCCC2)[nH]c1=O (stereo not given)	i	/
Cn1c(CSc2ccccc2)c(C#N)c2ccccc21	i	0.32
CC(=O)Nc1ccc(NC(=O)c2ccco2)cc1	i	0.17
SMILES	KCNQ2 inh	KCNQ2 enhance
Cc1c(Cl)cccc1-n1c(SCC(=O)NCc2ccccc2Cl)nnc1-c1ccncc1	-6.4*	-6.4
COc1ccc(S(=O)(=O)N2CCCC2C(=O)n2nc(C)cc2C)cc1 (stereo not given)	i	/
COc1ccc(N(CC(C)C)S(=O)(=O)c2nnc(NC(=O)c3ccco3)s2)cc1	i	/
CC1(CCc2ccccc2)NC(=O)N(CC(=O)Nc2ccc3c(c2)OCCO3)C1=O (stereo not given)	i	1.3
S=c1[nH]nc(-c2ccncc2)n1/N=C/c1cn(-c2ccccc2)nc1-c1ccccc1	i	/
OC(CNCC1CCCO1)Cn1c2ccccc2c2ccccc21 (stereo not given)	i	/
O=S(=O)(c1ccc(OC(F)(F)F)cc1)N1CCCC(c2ccccc2)C1 (stereo not given)	-5.7*	-5.7
O=[N+]([O-])c1ccc(CN2CCC(Cc3ccccc3)CC2)cc1	i	0.36
CC1CCc2nc3ccc(S(=O)(=O)N4CCC(C(=O)NC(C)c5ccccc5)CC4)cc3c(C(=O)O)c2C1 (stereo not given)	i	4.2
Cc1cc(-n2cnnn2)cc(C)c1S(=O)(=O)N(C)c1ccccc1	i	1.2
Cc1cccc(NC(=O)CSc2nnnn2-c2ccc3c(c2)OCCO3)n1	i	/
CCCCC(C(=O)NC1CCCC1)N(Cc1ccco1)C(=O)Cn1nnc(-c2ccc(F)cc2)n1 (stereo not given)	-7.2*	-7.2
CCOc1ccc2nc(/N=C/c3c(C)[nH]n(-c4ccccc4)c3=O)sc2c1	i	20*
COc1ccccc1-n1cc2c([N+](=O)[O-])cc([N+](=O)[O-])cc2n1	i	0.36
O=C(Cn1cccc1C(=O)c1ccccc1)NCCCc1ccccc1	i	0.8
COC(=O)C(Cc1ccccc1)NC(=O)COc1ccc(C(C)(C)C)cc1 (stereo not given)	-5.6*	-5.6
CCC[C@@H](CNC)NC[C@H](Cc1ccccc1)NCCCCc1ccccc1	-6*	-6
CCCn1c(SCC(=O)NC2CCCC2)nnc1-c1cccnc1	i	/
Cc1ccc(NCC(=O)NNC2=NCCC2)c(C)c1	i	/
CCCCC(=O)Nc1nnc(CCc2ccccc2)s1	i	1.8
CC1CCC(C(C)C)C(OC(=O)COC(=O)c2ccc(=O)[nH]c2)C1 (stereo not given)	i	2.4
Cc1cccc(C(=O)N2CCN(S(=O)(=O)N3CCCCCC3)CC2)c1	i	0.66
COc1ccccc1CNC(=O)C1CCCN(S(=O)(=O)c2ccc3c(c2)CC(C)N3C(C)=O)C1 (stereo not given)	-6.9*	-6.9
Cc1ccc(-c2cc(C(=O)N3CCN(c4ccc(F)cc4)CC3)c3ccccc3n2)o1	-6*	-6
COc1ccc(OC)c(-c2csc(N(Cc3ccco3)C(=O)c3cccs3)n2)c1	i	/
SMILES	KCNQ2 inh	KCNQ2 enhance
COc1ccc(-c2nc(CN3CCCC(C(=O)NC4CCCC4)C3)c(C)o2)cc1 (stereo not given)	i	/
CCN(CC(=O)Nc1c(F)cccc1F)C(=O)c1ccc2ncsc2c1	i	1
Cn1c(NCc2cc(Br)ccc2O)nc2ccccc21	i	0.81
NC(=S)NN=C(Cc1ccccc1)Cc1ccccc1	-5.6*	-5.6
COc1ccc(/C=C(\NC(=O)c2ccc(C)cc2)C(=O)N2CCCCC2)cc1	i	/
CSc1nc(Cl)cc(Nc2ccccc2N)n1	-6*	-6
CCOC(=O)/C(C#N)=C/c1cc2ccccc2nc1N1CCCCC1	-6.5*	-6.5
COc1ccc(S(=O)(=O)NCC(=O)N(Cc2ccco2)C(C(=O)NC(C)(C)C)C(C)C)cc1 (stereo not given)	i	/
CCCc1cc(C(=O)N2CCN(c3ccccc3C)CC2)cs1	-5.7*	-5.7
Fc1cccc(CO/N=C/c2c(-c3ccccc3)nc3ccc(Cl)cn23)c1	-6.8*	-6.8
O=C(CN1C(=O)C2CC=CCC2C1=O)Nc1ccc(S(=O)(=O)Nc2nccs2)cc1 (stereo not given)	i	0.01
CCOc1cc(CNc2ccccc2)cc(Br)c1OCC(=O)NC(C)(C)C	-5.9*	-5.9
C=CCn1c(O)c(N=NC(=S)Nc2ccc(OC)cc2)c2ccccc21	i	4
COc1cc(OC)cc(C(=O)Nc2nc(CC(=O)NCc3ccccc3OC)cs2)c1	-6.6*	-6.6
CCOC(=O)N1CCN(C(=O)CN(C)S(=O)(=O)c2ccc(Cl)cc2)CC1	i	0.2
CCOC(=O)c1c(NC(=S)NC(C)=O)sc(C)c1C	i	/
CC1=CC(C)(C)N(C(=O)c2ccccc2)c2ccc(C)cc21	i	/
CN(C)C(CNc1ncnc2sccc12)c1cccs1 (stereo not given)	i	0.7
O=C(CSc1nnc(C2CCCCC2)n1-c1ccccc1)NCc1ccco1	-5.6*	-5.6
CC1(C(=O)c2ccccc2)C2c3c(ccc4ccccc34)OC(=O)C21C(=O)N1CCOCC1 (stereo not given)	-7.9*	-7.9

Source: PubChem BioAssay (Johns Hopkins Ion Channel Center)
